Experimental data as given in publication PMC4336329 (PLoS ONE, 2015).
Hit rate of the full screen: of about 310,000 compounds, about 2,200 (0.71%) showed an effect of 50% or more. The effect is printed as a negative number. What follows is part of a selection rich in strong results, with near analogues and random picks from the rest.

target: human ether-à-go-go-related gene (hERG) potassium channel (human, UniProt Q12809); test: primary screen, population patch clamp on CHO cells stably expressing hERG; higher = less effect of the substance
Experimental: Briefly, Chinese hamster ovary (CHO) cells stably expressing the hERG channel were dislodged from tissue culture flasks and dispensed into PPC plates. […] During the recording, background leak currents were estimated by a 100 ms step to -80 mV from an initial holding potential of -70 mV and subtracted from the subsequent current measurement. The campaign was conducted in two phases using slight differences in recording protocol. In the first phase, the initial voltage pulse used a 100 ms step to -30 mV from a holding potential of -70 mV, a 2 s conditioning step to +25 mV, and a 2 s test step to -30 mV. During the second phase of the screen, the potential during the conditioning step was raised to +45 mV. In both phases of the campaign, a secondary voltage pulse was applied using the same parameters as the second phase initial pulse. The initial and secondary pulses were applied in the absence of compound, and upon application of 1 μM and 10 μM test concentrations. Small molecule effects on hERG current density were quantified by […].

Sequence of human ether-à-go-go-related gene (hERG) potassium channel (Q12809 whole entry, looked up): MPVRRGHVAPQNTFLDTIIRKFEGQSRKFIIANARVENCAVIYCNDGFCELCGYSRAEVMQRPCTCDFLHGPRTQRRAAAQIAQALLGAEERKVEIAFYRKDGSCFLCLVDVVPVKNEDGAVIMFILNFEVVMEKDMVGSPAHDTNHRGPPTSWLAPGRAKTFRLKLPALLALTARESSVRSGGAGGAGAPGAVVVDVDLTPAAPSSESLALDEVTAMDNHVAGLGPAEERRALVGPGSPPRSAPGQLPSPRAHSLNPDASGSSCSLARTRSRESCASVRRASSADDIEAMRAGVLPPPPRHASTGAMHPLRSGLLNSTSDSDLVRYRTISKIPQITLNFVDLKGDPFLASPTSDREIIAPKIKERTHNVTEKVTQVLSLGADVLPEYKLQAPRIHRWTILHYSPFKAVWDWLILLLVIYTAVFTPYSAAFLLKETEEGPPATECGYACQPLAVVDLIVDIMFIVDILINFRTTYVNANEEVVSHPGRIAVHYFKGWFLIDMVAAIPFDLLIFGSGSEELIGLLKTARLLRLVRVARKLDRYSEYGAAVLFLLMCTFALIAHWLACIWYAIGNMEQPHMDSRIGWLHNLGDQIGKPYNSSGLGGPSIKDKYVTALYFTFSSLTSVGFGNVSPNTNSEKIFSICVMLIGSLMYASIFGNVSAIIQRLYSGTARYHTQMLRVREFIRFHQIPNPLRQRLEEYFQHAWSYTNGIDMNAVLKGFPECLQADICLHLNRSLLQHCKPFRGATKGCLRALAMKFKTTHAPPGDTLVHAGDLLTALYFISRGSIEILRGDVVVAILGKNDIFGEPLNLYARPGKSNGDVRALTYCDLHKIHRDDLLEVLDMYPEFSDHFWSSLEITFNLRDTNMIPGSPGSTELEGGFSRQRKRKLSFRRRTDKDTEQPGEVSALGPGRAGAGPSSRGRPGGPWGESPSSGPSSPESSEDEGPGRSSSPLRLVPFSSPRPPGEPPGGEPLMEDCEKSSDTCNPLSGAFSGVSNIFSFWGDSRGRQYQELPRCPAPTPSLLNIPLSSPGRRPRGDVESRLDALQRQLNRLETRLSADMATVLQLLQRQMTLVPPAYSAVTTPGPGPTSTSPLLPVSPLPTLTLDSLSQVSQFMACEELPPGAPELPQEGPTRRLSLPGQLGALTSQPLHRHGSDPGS

Row | Compound | hERG current change (%, negative = inhibition) at 1uM [%]
1 | O=C(c1ccc2c(c1)OCO2)C1CCCN(Cc2cn[nH]c2-c2ccccc2)C1 (stereo not drawn) | -67.3
2 | O=C(NCCS(=O)(=O)N1CCN(c2ccccc2)CC1)C1CC(=O)N(c2ccccc2)C1 (stereo not drawn) | 18
3 | Cc1c(C(=O)N2CCN(CCc3ccccn3)CC2)oc2ccc(F)cc12 | -61.3
4 | COc1ccc(CCN(C)C2CCCN(S(C)(=O)=O)C2)cc1OC (stereo not drawn) | 6.5
5 | Cc1ccc(-n2cccn2)c(CN2CCCC(CNC(=O)c3ccc(F)cc3)C2)c1 (stereo not drawn) | -78.9
6 | CCC(=O)Nc1ccc(N2CCOCC2)c(S(=O)(=O)Nc2ccc(Cl)cc2)c1 | 11.9
7 | CCOCCCNC(=S)Nc1ccc2nc(N3CCN(CC)CC3)cc(C)c2c1 | 10.7
8 | COc1cccc(CN2CC(C(=O)N3CCCC3)CCC2=O)c1 (stereo not drawn) | 10.9
9 | CCCN(C(=O)CCl)C1=CCCCC1 | 26.6
10 | O=C(CSc1ccc(-c2cccnc2)nn1)N1CCCCC1 | 14.1
11 | O=C(O)C(=O)O.OC(COC(c1ccc(F)cc1)c1ccc(F)cc1)CN1CCCC(C(F)(F)F)C1 (stereo not drawn) | 14
12 | O=C(c1sc2cccc(F)c2c1Cl)N1CCN(c2ncccn2)CC1 | -65.4
13 | O=C(c1cccc(Cl)c1)N1CCC(c2nc3ccccc3[nH]2)CC1 | -0.145
14 | C=CCNC(=O)CSc1ccc(Cl)cc1 | 13.7
15 | COc1ccccc1C(=O)NNC(=O)C12CC3CC(CC(C3)C1)C2 | 12.4
16 | CC(=O)c1ccc(NC(=O)Cc2ccsc2)cc1 | 14.1
17 | COc1cc(O)c(C(CCN2CCCC2)c2ccc3c(c2)OCO3)c(OC)c1 (stereo not drawn) | -41.5
18 | O=C(N/C(=C\c1ccc(Br)cc1)C(=O)N1CCOCC1)c1ccc([N+](=O)[O-])cc1 | -81.6
19 | CCc1ccc2c(CN3CCN(Cc4ccccc4)CC3)cc(=O)oc2c1 | -84.6
20 | OCCC1CN(CCCc2ccccc2)CCN1Cc1ccccc1 (stereo not drawn) | -35.6
21 | O=C(Nc1ccc(F)cc1F)N1CCN(C/C=C/c2ccccc2)CC1 | -15.3
22 | O=C(C1CCC1)N1CCN(c2ccnc3cc(Cl)ccc23)CC1 | -59.6
23 | CCOC(=O)C1(CCOc2ccccc2)CCN(Cc2cccc(OC)c2O)CC1 | -54.1
24 | COc1ccc2[nH]c(C(=O)NCc3ccccc3)c(C)c2c1.Cl | 10.3
25 | COc1cc(F)cc(-c2ccc3c(c2)c(-c2cccs2)c(-c2cc(OC)cc(OC)c2)n3C)c1 | 12.5
26 | CCOc1ccccc1N1CCN(CC(=O)Nc2ccccc2C(=O)NC2CC2)CC1 | -23.5
27 | O=C(CCS(=O)(=O)c1ccc(Br)cc1)N1CCN(c2ccccc2Cl)CC1 | 2.11

Row | Compound | hERG current change (%, negative = inhibition) at 1uM [%]
28 | Cc1cc(S(=O)(=O)Nc2ccc(C(=O)NCC3(N(C)C)CCCCC3)cc2)ccc1F | -7.71
29 | c1ccc(CCn2c(SCc3ccccc3)nnc2-c2ccncc2)cc1 | -12.4
30 | CCOC(=O)Nc1nc(C)c(C(=O)N(C)C)s1 | -1.49
31 | CCCCn1c(CCNC(=O)CC)nc2ccccc21 | 0.197
32 | CCOC(=O)C1CCN(CC(O)COCc2ccc(Cl)cc2)CC1.Cl (stereo not drawn) | -58.6
33 | CN1CCN(C(=S)SCC(=O)Nc2ccc(Cl)cc2C(=O)c2ccccc2)CC1 | -5.6
34 | COCCCNC(=O)c1cc(C)nc2ccc(F)cc12 | -1.73
35 | COc1cccc(NC(=O)C2c3cc(OC)c(OC)cc3C(=O)N(C)C2c2cccnc2)c1 (stereo not drawn) | 1.83
36 | Nc1ccccc1C(=O)NCc1ccccc1 | 1.59
37 | COc1ccc(NC(=O)CSc2nnc(Cc3ccc(C)cc3)c(=O)n2N)cc1OC | 4
38 | COc1ccc(C(=O)CCN2CCN(c3ccccc3OC)CC2)cc1.Cl | -4.48
39 | O=C(Nc1cccc(Cl)c1N1CCOCC1)c1ccc(Br)o1 | 4.08
40 | Cc1ccccc1C(=O)NNC(=S)Nc1cccc(C(F)(F)F)c1 | 13.2
41 | CCC1(CC)C(=O)NC(=O)NC1=NCCc1c[nH]c2ccccc12 | 21.2
42 | CCn1nc(NC(=O)COC)c2cc3cc(C)ccc3nc21 | 9.09
43 | Cc1ccccc1CN1C[C@@H]2C[C@@H](c3cn[nH]c3-c3ccc(F)cc3)N3CCC[C@@]23C1=O | -12.9
44 | COc1ccccc1CN1[C@@H](CC(=O)O)c2cc(F)ccc2S1(=O)=O | 13.9
45 | CC(C)(C)C(=O)NC1CCN(S(=O)(=O)c2ccccc2F)CC1 | 7.45
46 | CC(C)C(NC(=O)C1CCCCC1)C(=O)N1CCN(c2ccc(F)cc2)CC1 (stereo not drawn) | -32.1
47 | O=C(Oc1ccc(C(=S)N2CCOCC2)cc1)c1ccccc1[N+](=O)[O-] | 21.2
48 | O=C(COC(=O)c1c[nH]c2ccccc12)Nc1ccc(F)cc1 | -1.51
49 | COCCNS(=O)(=O)c1ccc(C2CNC(=O)C2)cc1 (stereo not drawn) | 11.3
50 | COc1ccc(OCCN2CCN(C(=O)c3ccc(OC(F)F)c(OC)c3)CC2)cc1 | -62.6
51 | CN(C)c1ccc(NC(=O)CN2CCN(c3ccc(F)cc3)CC2)cc1 | -3.53
52 | CCn1c2ccc(F)cc2c2nc3ccccc3nc21 | 10.2
53 | COc1cc(CN2CCC(n3nccc3NC(=O)CCCc3ccccc3)CC2)ccc1O | -5.54
54 | c1cncc(-c2nc(-c3ccc4c(c3)OCCO4)cs2)c1 | 9.93
